For 14 molecules, outcome and AC50 results are on record in PubChem BioAssay (EPA / NIEHS).

Inconclusive results are not listed. Active and inactive are the calls of the source. Rule for the calls, unless noted: active = hit-call score of the fitted dose curve at least 0.9, where 1 is the maximum; inconclusive = response in the unintended direction; inactive = score below 0.9.

Experiment [1] can be described thus: CEETOX_H295R_11DCORT_noMTC: CeeTox H295R High-throughput Steroidogenesis Assay for 11-Deoxycortisol (11DCORT), maximum tolerated concentration (MTC) filtered results only (AID 2283911; active = hit-call score of the fitted dose curve at least 0.9, where 1 is the maximum; inactive = score below 0.9). To be noted: actives raise or lower the signal. Summed up: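 Values carry no filtering for maximum tolerated concentration: medium from forskolin-primed (10 uM, 48 h) H295R cells after 48 h chemical exposure (0.1% DMSO) was MTBE-extracted, and 11-deoxycortisol quantified by reverse-phase HPLC-MS/MS. Fitting was bidirectional against DMSO.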

Experiment [2] is described as follows: CEETOX_H295R_OHPREG_noMTC: CeeTox H295R High-throughput Steroidogenesis Assay for OH-Pregnenolone (OHPREG), maximum tolerated concentration (MTC) filtered results only (AID 2283912; active = hit-call score of the fitted dose curve at least 0.9, where 1 is the maximum; inactive = score below 0.9). The settings on record: actives raise or lower the signal. The method in brief: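 H295R cells prestimulated 48 h with 10 uM forskolin, then exposed 48 h to compound (0.1% DMSO). 17alpha-hydroxypregnenolone in medium measured by MTBE extraction and HPLC-MS/MS; bidirectional fit vs DMSO, concentrations not MTT/MTC-filtered.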

A short description of experiment [3]: CEETOX_H295R_OHPROG_noMTC: CeeTox H295R High-throughput Steroidogenesis Assay for OH-Progesterone (OHPROG), maximum tolerated concentration (MTC) filtered results only (AID 2283914; active = hit-call score of the fitted dose curve at least 0.9, where 1 is the maximum; inactive = score below 0.9). The settings on record: actives raise or lower the signal. Summed up:
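H295R cells prestimulated 48 h with 10 uM forskolin, then exposed 48 h to chemical (0.1% DMSO final). 17alpha-hydroxyprogesterone in medium quantified by HPLC-MS/MS after MTBE extraction; bidirectional fitting versus DMSO, concentrations not MTC-filtered.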

The nature of experiment [4]: CEETOX_H295R_CORTISOL_noMTC: CeeTox H295R High-throughput Steroidogenesis Assay for Cortisol, maximum tolerated concentration (MTC) filtered results only (AID 2283916; active = hit-call score of the fitted dose curve at least 0.9, where 1 is the maximum; inactive = score below 0.9). To be noted: actives raise or lower the signal. The method in brief:
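H295R human adrenal cells prestimulated 48 h with 10 uM forskolin, then exposed 48 h to chemical in 0.1% DMSO; cortisol in medium quantified by HPLC-MS/MS; bidirectional fit vs DMSO baseline, concentrations not MTT-filtered for MTC.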

Experiment [5] can be described thus: CEETOX_H295R_CORTIC_noMTC: CeeTox H295R High-throughput Steroidogenesis Assay for Corticosterone (CORTIC), maximum tolerated concentration (MTC) filtered results only (AID 2283917; active = hit-call score of the fitted dose curve at least 0.9, where 1 is the maximum; inactive = score below 0.9). To be noted: actives raise or lower the signal. Summed up: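 H295R adrenal cells pre-stimulated 48 h with 10 uM forskolin, then exposed 48 h to chemical in 0.1% DMSO; corticosterone in medium quantified by HPLC-MS/MS, fitted bidirectionally versus DMSO without MTT-based concentration filtering.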

Experiment [6] can be described thus: CEETOX_H295R_DOC_noMTC: CeeTox H295R High-throughput Steroidogenesis Assay for DOC, maximum tolerated concentration (MTC) filtered results only (AID 2283918; active = hit-call score of the fitted dose curve at least 0.9, where 1 is the maximum; inactive = score below 0.9). The settings on record: actives raise or lower the signal. Summed up:
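H295R cells prestimulated 48 h with 10 uM forskolin, then exposed 48 h to chemical in 0.1% DMSO. 11-Deoxycorticosterone in medium measured by MTBE extraction and HPLC-MS/MS; bidirectional fit vs DMSO, no MTC filter.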

Experiment [7] is described as follows: CEETOX_H295R_PROG_noMTC: CeeTox H295R High-throughput Steroidogenesis Assay for Progesterone (PROG), maximum tolerated concentration (MTC) filtered results only (AID 2283920; active = hit-call score of the fitted dose curve at least 0.9, where 1 is the maximum; inactive = score below 0.9). To be noted: actives raise or lower the signal. The method in brief:
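H295R cells, prestimulated 48 h with 10 uM forskolin, exposed 48 h to chemical in 0.1% DMSO. Medium progesterone quantified by MTBE extraction and HPLC-MS/MS; bidirectional fit versus DMSO, concentrations not MTT-filtered.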

The nature of experiment [8]: ATG_M_61_XSP2: Attagene TRANS-FACTORIAL Multi-Species (XSP2) HepG2 Assay for M61 Transcription Factor (Internal Marker) (AID 2283835; active = hit-call score of the fitted dose curve at least 0.9, where 1 is the maximum; inactive = score below 0.9;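 note: active means a rise in signal above the DMSO baseline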). Summed up:
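HepG2 cells transiently transfected with multiple GAL4-UAS reporter units; reporter mRNA measured 24 h after dosing by RT-PCR, fluorescent labelling and capillary electrophoresis. Medium contained 3 nM 6-alpha-fluorotestosterone and 1.5 nM norgestrel; internal marker, DMSO baseline.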

In experiment [9] the target is zebrafish Thyroid Hormone Receptor beta (TRb), thrb (gene 30607) (UniProt Q9PVE4). Put plainly: ATG_zfTRb_XSP2: Attagene TRANS-FACTORIAL Multi-Species (XSP1) HepG2 Assay for zebrafish Thyroid Hormone Receptor beta (TRb) (AID 2283836). Summed up: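 Fluorescence of labelled reporter cDNA fragments, separated by capillary electrophoresis, gives mRNA induction from exogenous NR-Gal4 chimeras in transiently transfected HepG2 cells after 24 h dosing; 3 nM 6-alpha-fluorotestosterone and 1.5 nM norgestrel included in the run.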

Experiment [10] is described as follows: ATG_XTT_Cytotoxicity_XSP2: Cytotoxicity Assessment in the Attagene TRANS-FACTORIAL Multi-Species (XSP2) HepG2 Assay (AID 2283837). The method in brief: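 HepG2 cells, transiently transfected with multiple reporter constructs, exposed to chemical for 24 h. Cell number assessed with XTT fluorescence read-out; loss of signal fitted relative to DMSO.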
Experiment [11] has as its target human Thyroid hormone Receptor alpha (TRa), THRA (gene 7067) (UniProt P10827). Put plainly: ATG_hTRa_XSP2: Attagene TRANS-FACTORIAL Multi-Species (XSP2) HepG2 Assay for human Thyroid hormone Receptor alpha (TRa) (AID 2283838). Summed up:
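HepG2 cells transiently transfected with multiplexed GAL4-UAS reporter units and exogenous NR-GAL4 chimeras; 24 h chemical exposure with 3 nM 6-alpha-fluorotestosterone and 1.5 nM norgestrel present. Reporter mRNA measured by RT-PCR, FAM labelling, HpaI digestion, capillary electrophoresis; gain-of-signal versus DMSO.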

Experiment [12] addresses frog Thyroid hormone Receptor alpha (TRa), thra-a (gene 397942) (UniProt P15204). Put plainly: ATG_frTRa_XSP2: Attagene TRANS-FACTORIAL Multi-Species (XSP2) HepG2 Assay for frog Thyroid hormone Receptor alpha (TRa) (AID 2283839). Summed up:
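Reporter transcripts were measured by RT-PCR with capillary electrophoresis after 24 h dosing of HepG2 carrying transiently transfected multi-reporter units, including a chimeric frog TRa-GAL4 construct. Activity was taken as increase over DMSO vehicle.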

The target of experiment [13] is human Thyroid hormone Receptor beta (TRb), THRB (gene 7068) (UniProt P10828). The experiment can be described thus: ATG_hTRb_XSP2: Attagene TRANS-FACTORIAL Multi-Species (XSP2) HepG2 Assay for human Thyroid hormone Receptor beta (TRb) (AID 2283840).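 Note: actives raise reporter mRNA so potency reflects agonist-like gain of signal.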 The method in brief:
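Activity of exogenous human TRb–Gal4 fusion measured by reporter mRNA from RT-PCR and capillary electrophoresis, 24 h after dosing transfected HepG2. 6-alpha-fluorotestosterone (3 nM) and norgestrel (1.5 nM) present. Gain-of-signal fit relative to DMSO.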

The target of experiment [14] is PGR (gene 5241) (UniProt P06401). The experiment can be described thus: TOX21_PR_BLA_Followup_Antagonist_ratio: Tox21 HEK293 Progesterone Receptor (PR) Antagonism Beta-lactamase Follow-Up Assay, Ratio (AID 2283934).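 Note: PR-UAS-bla HEK293T cells stimulated with 1 nM R5020 agonist for 16 hr.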 Summed up:
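Antagonist mode used 1 nM R5020 (final) as agonist on a beta-lactamase reporter line in HEK293T cells. Activity was taken from the substrate cleavage ratio after 16 hr exposure.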

Experiment [15] has as its system Sodium/Iodide Symporter (NIS), SLC5A5 (gene 6528). The experiment can be described thus: CPHEA_Stoker_NIS_Inhibition_RAIU: CPHEA's Radioactive Iodide Uptake (RAIU) Assay for Sodium/Iodide Symporter (NIS) Inhibition, Stoker and Laws Labs (AID 2283841). Summed up: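 Iodide uptake read as CPM of intracellular 125I (final 329 pM) after 2 h room-temperature exposure in HEPES-buffered HBSS, pH 7.4. Human NIS-expressing HEK293T cells; six concentrations 0.001–100 uM, 0.5% DMSO, normalised to DMSO wells.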

Experiment [16] in a line: CPHEA_Stoker_NIS_Cytotoxicity: Cytotoxicity Assessment for CPHEA's Radioactive Iodide Uptake (RAIU) Assay for Sodium/Iodide Symporter (NIS) Inhibition, Stoker and Laws Labs (AID 2283897).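 For AC50: active means loss of ATP signal versus DMSO meaning cytotoxicity.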 The method in brief:
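CellTiter-Glo ATP luminescence gauged viability in HEK293T cells expressing human NIS after 2 h chemical exposure. Concentrations ran 0.001–100 uM in 0.5% DMSO; DMSO served as baseline for the loss-of-signal fit.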

human Thyroid hormone Receptor beta (TRb), THRB (gene 7068), sequence (P10828 whole entry, looked up, the tested form may be a part): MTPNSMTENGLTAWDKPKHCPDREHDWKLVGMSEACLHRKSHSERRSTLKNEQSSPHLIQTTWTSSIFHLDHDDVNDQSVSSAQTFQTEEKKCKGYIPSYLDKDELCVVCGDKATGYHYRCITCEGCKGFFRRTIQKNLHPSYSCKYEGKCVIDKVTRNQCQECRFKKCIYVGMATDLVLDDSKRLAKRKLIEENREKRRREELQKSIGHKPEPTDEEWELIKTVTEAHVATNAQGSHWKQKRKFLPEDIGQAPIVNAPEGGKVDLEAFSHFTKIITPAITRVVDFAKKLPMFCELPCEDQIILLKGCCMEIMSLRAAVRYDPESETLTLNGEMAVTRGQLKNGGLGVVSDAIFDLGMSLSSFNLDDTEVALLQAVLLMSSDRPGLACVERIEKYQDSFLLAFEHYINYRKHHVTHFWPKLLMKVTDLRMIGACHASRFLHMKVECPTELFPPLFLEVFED
frog Thyroid hormone Receptor alpha (TRa), thra-a (gene 397942), sequence (P15204 whole entry, looked up, the tested form may be a part): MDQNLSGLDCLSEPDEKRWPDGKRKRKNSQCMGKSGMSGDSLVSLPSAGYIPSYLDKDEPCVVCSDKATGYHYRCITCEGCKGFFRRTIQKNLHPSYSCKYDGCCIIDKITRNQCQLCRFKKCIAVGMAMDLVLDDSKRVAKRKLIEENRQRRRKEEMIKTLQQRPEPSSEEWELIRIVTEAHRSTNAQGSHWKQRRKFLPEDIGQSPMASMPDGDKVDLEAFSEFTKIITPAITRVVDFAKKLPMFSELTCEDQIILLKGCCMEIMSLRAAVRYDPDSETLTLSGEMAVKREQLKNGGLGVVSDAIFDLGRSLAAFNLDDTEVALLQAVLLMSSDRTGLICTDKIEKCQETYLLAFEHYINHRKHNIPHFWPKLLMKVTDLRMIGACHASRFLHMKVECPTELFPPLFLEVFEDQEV
zebrafish Thyroid Hormone Receptor beta (TRb), thrb (gene 30607), sequence (Q9PVE4 whole entry, looked up, the tested form may be a part): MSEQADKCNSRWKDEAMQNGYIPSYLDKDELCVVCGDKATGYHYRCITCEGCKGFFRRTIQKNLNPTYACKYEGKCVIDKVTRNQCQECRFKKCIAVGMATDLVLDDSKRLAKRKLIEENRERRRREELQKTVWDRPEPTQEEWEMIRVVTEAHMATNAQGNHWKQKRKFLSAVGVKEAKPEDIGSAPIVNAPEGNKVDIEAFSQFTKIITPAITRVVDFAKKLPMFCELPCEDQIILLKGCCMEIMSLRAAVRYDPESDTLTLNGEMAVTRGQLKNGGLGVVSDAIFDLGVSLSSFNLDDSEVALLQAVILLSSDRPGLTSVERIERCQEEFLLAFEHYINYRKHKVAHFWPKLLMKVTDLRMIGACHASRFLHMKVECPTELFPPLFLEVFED
human Thyroid hormone Receptor alpha (TRa), THRA (gene 7067), sequence (P10827 whole entry, looked up, the tested form may be a part): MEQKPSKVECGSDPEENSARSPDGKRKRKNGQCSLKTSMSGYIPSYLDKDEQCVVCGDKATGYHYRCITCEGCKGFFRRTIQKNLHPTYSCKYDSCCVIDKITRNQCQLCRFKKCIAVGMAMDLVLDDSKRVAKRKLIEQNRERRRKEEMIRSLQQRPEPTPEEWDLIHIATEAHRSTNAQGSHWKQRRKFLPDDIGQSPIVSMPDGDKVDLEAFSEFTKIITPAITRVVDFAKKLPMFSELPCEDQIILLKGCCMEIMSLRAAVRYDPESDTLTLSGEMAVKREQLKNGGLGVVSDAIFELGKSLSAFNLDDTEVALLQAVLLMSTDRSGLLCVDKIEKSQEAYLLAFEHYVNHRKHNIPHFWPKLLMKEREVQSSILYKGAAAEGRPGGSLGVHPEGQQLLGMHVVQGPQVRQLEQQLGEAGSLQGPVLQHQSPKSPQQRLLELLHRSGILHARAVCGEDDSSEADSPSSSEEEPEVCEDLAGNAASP
PGR (gene 5241), sequence (P06401 whole entry, looked up): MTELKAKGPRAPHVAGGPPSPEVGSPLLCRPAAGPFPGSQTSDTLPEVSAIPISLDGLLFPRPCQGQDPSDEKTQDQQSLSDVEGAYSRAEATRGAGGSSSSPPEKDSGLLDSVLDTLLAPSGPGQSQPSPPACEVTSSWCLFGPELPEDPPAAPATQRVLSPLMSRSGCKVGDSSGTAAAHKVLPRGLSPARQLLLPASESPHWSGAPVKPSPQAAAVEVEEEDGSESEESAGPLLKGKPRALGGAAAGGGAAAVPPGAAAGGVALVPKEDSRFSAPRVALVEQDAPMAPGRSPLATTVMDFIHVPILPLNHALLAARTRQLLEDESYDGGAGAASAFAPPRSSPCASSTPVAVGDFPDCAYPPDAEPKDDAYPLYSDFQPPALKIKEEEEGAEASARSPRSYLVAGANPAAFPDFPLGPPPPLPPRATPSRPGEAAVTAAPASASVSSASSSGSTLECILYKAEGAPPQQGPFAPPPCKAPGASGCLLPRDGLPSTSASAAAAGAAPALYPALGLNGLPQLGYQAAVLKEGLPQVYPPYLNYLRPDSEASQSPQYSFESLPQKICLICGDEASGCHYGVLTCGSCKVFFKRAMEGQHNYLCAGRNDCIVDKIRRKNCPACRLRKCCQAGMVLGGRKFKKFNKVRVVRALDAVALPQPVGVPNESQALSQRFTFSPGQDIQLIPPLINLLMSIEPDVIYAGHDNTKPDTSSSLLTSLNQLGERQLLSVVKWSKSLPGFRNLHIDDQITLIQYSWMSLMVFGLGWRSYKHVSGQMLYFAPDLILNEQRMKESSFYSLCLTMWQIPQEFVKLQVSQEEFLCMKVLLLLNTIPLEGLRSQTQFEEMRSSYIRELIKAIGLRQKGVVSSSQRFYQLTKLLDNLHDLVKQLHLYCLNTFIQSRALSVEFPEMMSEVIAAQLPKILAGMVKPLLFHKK

Take `CC(C)OC(=O)c1ccccc1C(=O)OC(C)C`: the molecule was classed as inactive in experiment [1], in experiment [2], in experiment [3], in experiment [4], in experiment [5] and in experiment [6]. Besides, the result in [7] was inactive.

In general, AC50 refers to the midpoint of the concentration-response curve, whichever way the signal moves. Regarding `C#C[C@]1(O)CC[C@H]2[C@@H]3CCc4cc(OC)ccc4[C@H]3CC[C@@]21C`, the result in [8], in experiment [9], in experiment [10], in experiment [11], in experiment [12] and in experiment [14] was inactive. Further, the half-maximal activity concentration (AC50) in experiment [13] was 0.0262 µM (active).

For `O=S(=O)(O)C(F)(F)C(F)(F)C(F)(F)C(F)(F)C(F)(F)C(F)(F)C(F)(F)F`, the concentration at half-maximal activity (AC50) in [15] was 2.31 µM (active).

In the case of `FC(F)(F)C(F)(F)C(F)(F)C(F)(F)C(F)(F)CCI`, in experiment [15], the AC50 was 13.3 µM (active).

In the case of `O=C(CC(=O)C(F)(F)C(F)(F)F)C(F)(F)F`, the half-maximal activity concentration (AC50) in [15] is 9.92 µM (active).

As to `O=S(=O)(OCCOC(F)(F)F)C(F)(F)F`, the outcome in [15] was inactive.

As for `OCCCC(F)(F)C(F)(F)C(F)(F)C(F)(F)C(F)(F)C(F)(F)C(F)(F)F`, in [15], the outcome was inactive.

Regarding `C(=C(c1ccccc1)c1ccccc1)c1ccccc1`, the call in experiment [8], in experiment [9], in [11], in experiment [12], in [13] and in [15] was inactive. For the same molecule, in experiment [16], the result was inactive. For the same molecule, in experiment [14], the AC50 was 30.7 µM (active).

With `CC(Cc1ccc(O)c(O)c1)C(C)Cc1ccc(O)c(O)c1` (stereo not drawn), the AC50 in [16] was 84 µM (active).

`C=CC(=O)OCC(F)(F)C(F)(F)C(F)(F)C(F)(F)COC(=O)C=C`: the result in experiment [15] was inactive.

Consider `c1ccc(B(c2ccccc2)c2ccccc2)cc1`, for which the result in experiment [8], in [9], in [10], in experiment [11], in experiment [12] and in experiment [13] was inactive.

With `C=CC(=O)OCC(F)(F)C(F)(F)C(F)(F)C(F)(F)C(F)(F)C(F)(F)C(F)(F)F`, the outcome in [15] was inactive.

Consider `OCC(F)(F)C(F)(F)C(F)(F)C(F)(F)C(F)(F)C(F)F`, for which, in [15], the result was inactive.

On to `FC(F)(F)C(F)(F)C(F)(F)N(C(F)(F)C(F)(F)C(F)(F)F)C(F)(F)C(F)(F)C(F)(F)F`, for which the result in experiment [15] was inactive.
